# From PubChem BioAssay (EPA / NIEHS)
# The source made the active and inactive calls. The calls were made as follows: active = hit-call score of the fitted dose curve at least 0.9, where 1 is the maximum; inactive = score below 0.9.
# Read-out: HGF (gene 3082)
# Assay: LTEA_HepaRG_HGF: Life Technologies and Expression Analysis (LTEA) Assay for Hepatocyte Growth Facto (HGF) using HepaRG (AID 2283505)
# Conditions: mRNA level, 48 h; actives raise or lower the signal
# Description: LTEA_HepaRG is a cell based, multiplexed-readout assay that uses HepaRG, a human liver cell line, with measurements taken at 48 hours after chemical dosing on a 96-well plate.LTEA_HepaRG_HGF is one of 102 assay component(s) measured in the LTEA HepaRG cell culture assay. It is a marker of Cell proliferation, survival, death.Data from the assay component LTEA_HepaRG_HGF was analyzed into 1 endpoint. This assay endpoint, LTEA_HepaRG_HGF, was analyzed with bidirectional fitting relative to DMSO as the negative control and baseline of activity. Using a type of inducible reporter, measures of mRNA induction for gain or loss-of-signal activity can be used to understand regulation of transcription factor activity. To generalize the intended target to other relatable targets, this assay endpoint is annotated to the growth factor intended target family, where the subfamily is hepatocyte growth factor.
# A total of 1060 chemcials from the ToxCast library were tested in eight-point concentration-response experiments. Cell culture and cytotoxicity assays were conducted at Thermo Fisher Scientific's Custom Services facility (Madison, WI). A single lot of human HepaRG cells (Thermo Fisher Scientific, Frederick, MD) was used for the cell culture experiments. 96-well format collagen type I coated plates of human HepaRG cells were prepared using established methods. Briefly, cryopreserved HepaRG cells were thawed, plated at a density of approximately 100,000 cells/well in HepaRG Thaw, Plate, and General Purpose media (HPRG770, Thermo Fisher Scientific), and incubated for 48 hours. 0.5% DMSO was selected as vehicle control to balance the requisite need of DMSO in HepaRG cultures to maintain differentiation (for example, baseline metabolism, proportions of hepatocytes vs. cholangiocytes), while enabling further hepatic receptor pathway activation (for example, PXR and CAR) in response to chemical exposure. 48 hours after plating, the culture medium was replaced with HepaRG Serum-Free Incudtion Media. Cells were exposed to each test chemical in duplicate and maintained in CO2 incubators for another 48 hours. Chemical plates were thawed to room temperature and 200x concentrations of treatment groups were prepared. 8-point conentration-reponse curves were made with the highest exposure at 100 uM, followed by half-log dilutions, all in 0.5% DMSO. Each test plate contained variouse controls, induction positive controls (1mM phenobarbital), cytotoxicity positive controls ([…] aflatoxin B1), vehicle controls (0.5% DMSO), and total lysis controls (0.5% DMSO). Cell morphology images were taken using an Essen IncuCyte FLR automated microscope, with six 96-well plates imaged in about 24 minutes. Images were captured and exported and JPEG files. Spent culture media was transfered to black-well plates for the LDH assay, and remaining media was sorted at -80 C for later use. Cells were treated with RLT buffer and frozen until shipped for gene expression analysis. Total RNA was isolated from the cell suspension in 75 uL of Buffer RLT (Qiagen, Germantown, MD 20874) by Quintiles/Expression Analysis (Durham, NC) using a custom isolation procedure. Total RNA from each plate well was transferred to a preamplification plate. Fluidigm's 96.96 Dynamic ArrayTM (Fluidigm, Amsterdam, the Netherlands) technology was used for gene expression analyses by quantitative reverse transcription polymerase chain reaction (qRT-PCR, performed by Quintiles/Expression Analysis, Durham, NC)89. Standard TaqManTM Assays (Applied Biosystems/ThermoFisher Scientific, Foster City, CA) were used to assess the expression of 93 genes selected based on their selectivity and sensitivity to important hepatic receptors known to be modulated by environmental chemicals; importance in human hepatocyte functionality; and hepatotoxicity. […]
row,Compound,outcome
1,CCCCN(CCCC)N=O,inactive
2,Cc1ccc([N+](=O)[O-])cc1C,inactive
3,O=C(O)C1C(C(=O)O)C2(Cl)C(Cl)=C(Cl)C1(Cl)C2(Cl)Cl (stereo not given),inactive
4,CCCN(CCC)c1c([N+](=O)[O-])cc(C(C)C)cc1[N+](=O)[O-],inactive
5,COCCOCCO,inactive
6,CCOP(=S)(Oc1ccc([N+](=O)[O-])cc1)c1ccccc1 (stereo not given),inactive
7,ClC(Cl)c1ccccc1,inactive
8,c1ccc2c(c1)Nc1ccccc1S2,inactive
9,CCOc1ccc(C(C)(C)COCc2cccc(Oc3ccccc3)c2)cc1,inactive
10,Cc1cccc(N)c1,inactive
11,c1cc2c3c(cccc3c1)CC2,inactive
12,CC(Cc1ccc(OCC(=O)O)cc1)NCC(O)c1csc(C(F)(F)F)n1 (stereo not given),inactive
13,CCOS(=O)(=O)OCC,inactive
14,CCC1(c2ccccc2)C(=O)N=C(O)NC1=O (stereo not given),inactive
15,c1nc[nH]n1,inactive
16,CN(C)C(=O)Cl,inactive
17,Nc1ccc2ccccc2c1,inactive
18,CCNc1nc(Cl)nc(NC(C)(C)C)n1,inactive
19,ClC1=C(Cl)C2(Cl)C3C(Cl)C(Cl)CC3C1(Cl)C2(Cl)Cl (stereo not given),inactive
20,O=[N+]([O-])c1ccc(Cl)c(Cl)c1,inactive

row,Compound,outcome
1,CC(Cl)(Cl)C(=O)O,inactive
2,CCOP(=S)(OCC)SCSCC,inactive
3,c1ccc(OP(Oc2ccccc2)Oc2ccccc2)cc1,inactive
4,O=P(Oc1ccccc1)(Oc1ccccc1)Oc1ccccc1,inactive
5,Cc1ccc(N)cc1N,inactive
6,O=P1(N(CCCl)CCCl)NCCCO1 (stereo not given),inactive
7,CCN(CC)c1ccccc1,inactive
8,ClC(Cl)(Cl)c1ccccc1,inactive
9,OCC1CO1 (stereo not given),inactive
10,CCCCc1ccccc1,inactive
11,CCCCCCCc1ccc(O)cc1,inactive
12,CC(C)(C)OOC(C)(C)C,inactive
13,CCC(C)(C)c1ccc(O)cc1,inactive
14,O=[N+]([O-])c1ccccc1,inactive
15,CSC(C)(C)C=NO,inactive
16,Nc1cc2c3c(c1)C(c1ccccc1)=N[C@@H](NC(=O)c1cccnc1)C(=O)N3CC2,inactive
17,CCCCN(CCCC)SN(C)C(=O)Oc1cccc2c1OC(C)(C)C2,inactive
18,[N-]=[N+]=[N-],inactive
19,CCOC(=O)c1ccccc1C(=O)OCC,inactive
20,O=C(O)C(Cl)Cl,inactive
